We go through 22 molecules from PubChem BioAssay (NCATS).

Test [1] has as its target Cytochrome P450 3A4 (Homo sapiens) (UniProt P08684). Nature of the test: qHTS Assay for Inhibitors and Substrates of Cytochrome P450 3A4 (AID 884). Note: potency is the fitted concentration of half-maximal effect; nearly all actives have a fitted effect of over 50% in size. The settings on record: recombinant CYP3A4, Luciferin-PPXE luminescence; series mostly up to 57.1 µM. Put shortly:
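20 nM human CYP3A4 with 25 uM Luciferin-PPXE (at KM) in 200 mM KPO4, preincubated 10 min with compound; NADPH regeneration started a 60 min RT reaction. Luciferin detected by luminescence, normalized to 57 uM ketoconazole as full inhibition.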

For test [2] the target is unchanged. Nature of the test: qHTS Assay for Activators of Cytochrome P450 3A4 (AID 885). Note: nearly all actives have a fitted effect of over 65% in size. The following applies: recombinant CYP3A4, Luciferin-PPXE luminescence, 60 min; series mostly up to 57.1 µM. Put shortly: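 20nM CYP3A4 + 25uM Luciferin-PPXE (=KM), 200mM KPO4; cpd 10 min RT; NADPH regen, 60 min RT; stop w/ detection buffer, 20 min; luminescence. Normalized to 57 uM ketoconazole.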

Several values for one entry are separate records, joined by “and”; a condition that tells them apart may be missing. Equal values may be shown once. Values without a mark were called inactive. Inconclusive results are not listed. Activity calls are given as the source filed them. Calls come from the whole dose curve; as a rule, active = well fitted curve in the direction sought with a large enough effect; inconclusive = small, poorly fitted or top-dose-only effect, or another doubt; inactive = no such curve, though single readings can be large; an effect the other way counts as inactive or inconclusive.

Cytochrome P450 3A4 (Homo sapiens), sequence (P08684 whole entry, looked up): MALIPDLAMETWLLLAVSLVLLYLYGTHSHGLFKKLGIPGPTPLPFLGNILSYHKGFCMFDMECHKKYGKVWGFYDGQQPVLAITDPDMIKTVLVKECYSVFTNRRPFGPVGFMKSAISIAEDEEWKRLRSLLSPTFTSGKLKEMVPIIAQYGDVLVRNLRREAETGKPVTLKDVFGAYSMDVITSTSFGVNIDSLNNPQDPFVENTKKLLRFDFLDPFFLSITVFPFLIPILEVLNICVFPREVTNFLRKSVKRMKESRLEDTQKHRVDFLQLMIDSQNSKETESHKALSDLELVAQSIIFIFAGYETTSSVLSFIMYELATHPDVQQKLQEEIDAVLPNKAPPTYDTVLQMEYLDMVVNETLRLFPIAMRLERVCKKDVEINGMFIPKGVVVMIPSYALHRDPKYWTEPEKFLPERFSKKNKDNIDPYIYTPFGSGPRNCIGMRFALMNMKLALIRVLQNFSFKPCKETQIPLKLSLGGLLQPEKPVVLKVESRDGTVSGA

On to `C/C(CCN1CCCc2nc(C)c(C)cc21)=N\O[C@@H](C)CN1CCCCc2nc(C)c(C)cc21`, for which the Potency in test [1] is 3.98 µM (active). The activity change, positive = activation in test [2] is -69.7% [at 11.4 µM].
Turning to `CCC1=C(OC(=O)N(CC)CC)N2C(=O)OC(=NCc3ccccc3)[C@]2(C)[C@H]2C1=CC[C@H]1C(=O)N(CC(=O)OC)C(=O)[C@H]12`, in test [1], the Potency was 5.01 µM (active). Besides, in test [2], the Potency result was “inactive”.
Regarding `C[C@@H](c1ccccc1)N1C(=O)[C@H]2[C@H]3[C@H](O)[C@H](O)C/C(=N/OC[C@@H](O)COCc4ccco4)[C@H]3CC[C@@H]2C1=O`, in test [1], the Potency was 3.98 µM (active). Moreover, the activity change, positive = activation in test [2] is -66.6% [at 11.4 µM].
Turning to `COC(=O)[C@@H]1C[C@H]2CC[C@H](O)C[C@H]2N1Cc1ccccc1OS(=O)(=O)c1ccc(C)cc1`, the Potency in test [1] was 2 µM (active). Also, in test [2], the Potency result is “inactive”.
`CCC1=C(OC(=O)N(CC)CC)N2C(=O)OC(=NCCc3c[nH]c4ccccc34)[C@]2(C)[C@H]2C1=CC[C@H]1C(=O)N(CC(=O)OC)C(=O)[C@H]12`: the Potency in test [1] is 2 µM (active). Moreover, the Potency result in test [2] was “inactive”.
`FC(F)(F)c1ccc(CN2C[C@@H]3C(c4ccccc4)C4(c5cccnc5)CC3(C4)[C@H]2c2ccccc2)cc1` (stereo partly drawn): the Potency in test [1] was 15.8 µM (active). Also, the Potency result in test [2] is “inactive”.
The like results for `Clc1ccc(C2[C@H]3CN(Cc4cccnc4)[C@H](c4ccccc4)C34CC2(c2ccccc2)C4)cn1` (stereo partly drawn) were, in that order, 2 µM (active) and “inactive”.
As to `CCN1C(=O)[C@@H]2[C@H](C1=O)[C@@H]1C[C@H]3C(=O)N(CC)C(=O)[C@H]3[C@@H]3C1=C(C(=O)N1C(=O)O/C(=N\CC4CC4)[C@]31C)[C@@H]2C`, the Potency in test [1] was 15.8 µM (active). In test [2], the Potency entry is “inactive”.
As to `CN1C[C@@H]2C(c3ccc(C(F)(F)F)cc3)C3(c4cccnc4)CC2(C3)[C@H]1c1ccccc1` (stereo partly drawn), the Potency in test [1] is 7.94 µM (active). Moreover, the Potency entry in test [2] was “inactive”.
The like results for `c1ccc(C2[C@H]3CN(CC4CCCCC4)[C@H](c4ccccc4)C34CC2(c2cccnc2)C4)cc1` (stereo partly drawn) were, in that order, 12.6 µM (active) and “inactive”.
In the case of `CCC1=C2CC[C@H]3C(=O)N(CC(=O)OC)C(=O)[C@H]3[C@H]2[C@@]2(Cc3ccccc3)C(=NCCc3c[nH]c4ccccc34)OC(=O)N2C1=O`, the Potency in test [1] was 1.26 µM (active). Besides, the Potency entry in test [2] was “inactive”.
`Cn1c(=O)c(C(=O)COC(=O)c2cc(-c3ccco3)nc3ccccc23)c(N)n(CC2CC2)c1=O`: the Potency in test [1] is 7.94 µM (active). Besides, in test [2], the Potency result is “inactive”.
Taken in the same sequence, the figures for `CCC1=C(OC(=O)N(CC)CC)N2C(=O)OC(=NCCc3c[nH]c4ccccc34)[C@]2(C)[C@H]2C1=CC[C@H]1C(=O)NC(=O)[C@H]12` were 2.51 µM (active) and “inactive”.
For the molecule `CCc1cc2c(nc1CC)CCN(CC/C(C)=N/O[C@@H](C)c1cc(-c3c(C)cc(C)cc3C)no1)C2`, the Potency in test [1] is 3.98 µM (active). In addition, in test [2], the activity change, positive = activation was -69% [at 11.4 µM].
For the molecule `C/C(CCN1CCCc2nc(C)c(C)cc21)=N\O[C@@H](C)c1cn([C@H](CO)Cc2ccccc2)nn1`, the Potency in test [1] was 2 µM (active). The activity change, positive = activation in test [2] was -60.4% [at 11.4 µM] and -67% [at 11.4 µM].
`CCC1=C2CC[C@H]3C(=O)N(CC(=O)OC)C(=O)[C@H]3[C@H]2[C@@]2(C)C(=NCCc3c[nH]c4ccccc34)OC(=O)N2C1=O`: in test [1], the Potency was 6.31 µM (active). Also, the Potency result in test [2] was “inactive”.
As to `CCC1=C(OC(=O)N(CC)CC)N2C(=O)OC(=NCCc3c[nH]c4ccccc34)[C@]2(C)[C@H]2C1=CC[C@H]1C(=O)N(CC)C(=O)[C@H]12`, in test [1], the Potency was 1.26 µM (active). For the same molecule, in test [2], the Potency entry is “inactive”.
As to `CCCNC(=O)OC[C@@H]1O[C@H](c2ccccc2)C=C[C@@H]1Oc1ccc(OC)cc1`, the Potency in test [1] was 3.98 µM (active). The activity change, positive = activation in test [2] is -82.9% [at 11.4 µM].
Turning to `C/C(CCC(=O)OC[C@@H]1O[C@H](C#Cc2ccccc2)C=C[C@@H]1Oc1ccc(C)cc1)=N/OC[C@@H](O)[C@H]1O[C@H]2OC(C)(C)O[C@H]2[C@@H]1O`, the Potency in test [1] was 3.98 µM (active). In addition, the activity change, positive = activation in test [2] was -117% [at 11.4 µM].
On to `CCC1=C2CC[C@H]3C(=O)N(c4ccccc4)C(=O)[C@H]3[C@H]2[C@@]2(Cc3ccccc3)C(=NCc3ccccc3)OC(=O)N2C1=O`, for which the Potency in test [1] was 5.01 µM (active). Moreover, the Potency entry in test [2] was “inactive”.
Taken in the same sequence, the figures for `CCC1=C(OC(=O)N(CC)CC)N2C(=O)OC(=NCC(=O)OC)[C@]2(Cc2ccccc2)[C@H]2C1=CC[C@H]1C(=O)NC(=O)[C@H]12` were 6.31 µM (active) and “inactive”.
Turning to `C#CCCCO/N=C1/[C@H]2O[C@@H]2[C@@H](O)[C@H]2[C@H]1CCn1c(=O)n([C@@H](CC)c3ccccc3)c(=O)n12`, in test [2], the activity change, positive = activation is -55.5% [at 11.4 µM].
